Values joined by “and” are separate entries in the source; they are usually repeats but may differ in a detail not shown here. Equal values may be shown once. The panel holds about 83,000 compounds, 20% with a hit somewhere; the sample as a whole holds those more often.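 Cells were grown in 96-well plates and exposed to the test compound at a single concentration for 48 hours; results are reported as percent growth, with values below 10 considered active.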 A number with no mark means an inactive call. Active and inactive are the calls of the source.
The compounds below were run on MDA-MB-468 breast (assay: NCI-60 one-dose screen, 48 h (100 = growth as untreated, 0 = no growth, -100 = all killed)). Conditions: 10 µM unless noted.

Q: COc1cc(/C=C2\Oc3cc(OCCCN4CCCC4)ccc3C2=O)cc(OC)c1 was tested. Which growth did it give?
A: 42.3%

Q: Which growth does the source give for CN(C)CCCC1(c2ccc(F)cc2)OCc2cc(-c3cncc4ccccc34)ccc21 (stereo not given) here?
A: -4.62% (active)

Q: Which growth does the source give for CN(C)c1ccc(/C=C/c2nccc3ccccc23)cc1 here?
A: -1.08% (active)

Q: For Nc1nc(N)c2c(n1)NC(c1ccc(Cl)cc1)CC(c1ccc(Nc3nc(NCCO)nc(N4CCOCC4)n3)cc1)=N2 (stereo not given), which growth is on record?
A: 73.7%

Q: Which growth does the source give for COc1ccc2oc3cc(NCCN(C)C)ccc3c(=O)c2c1 here?
A: 103% and 88.7%

Q: Which growth does the source give for CC(CN1CCCCC1)C(=O)c1ccccc1 (stereo not given) here?
A: 105%

Q: Which growth does the source give for O=C(/C=C/c1cccc(O)c1)c1cccc(-n2cc(-c3ccc(Cl)cc3)[nH]c2=O)c1 here?
A: 37.6%

Q: Cc1cc(=O)n2nnc3cc(Cl)c(Cl)cc3n12 was tested. Which growth did it give?
A: 67%

Q: How did the growth turn out when Nc1ccc(/C=N/Nc2ccnc3c(O)cccc23)c2cccnc12 was run?
A: 73.6%

Q: How did the growth turn out when Cc1cccc(C)c1NC(=O)CSC(=S)N1CCN(CCOCCO)CC1 was run?
A: 127%

Q: Which growth does the source give for O=C(NNC(=S)Nc1ccccc1)c1ccncc1 here?
A: 122%

Q: For Cc1ccc2nc(NC(=O)CSC(=S)N3CCN(c4ccccc4)CC3)sc2c1, which growth is on record?
A: 101%

Q: How did the growth turn out when CCCOS(=O)(=O)c1ccccc1 was run?
A: 108%

Q: For CN1CCN(C(=S)S)CC1, which growth is on record?
A: 119%

Q: For CN(C)CCNc1nc2c3cc(Cl)ccc3nn2c2ccccc12, which growth is on record?
A: 74.2%

Q: COC(=O)[C@]12CC[C@@H](C)[C@H](C)[C@@H]1C1=CC[C@@H]3[C@@]4(C)C[C@@H](OC(C)=O)[C@H](OC(C)=O)[C@@](C)(COC(C)=O)[C@@H]4[C@H](O)C[C@@]3(C)[C@]1(C)CC2 was tested. Which growth did it give?
A: -6.62% (active)

Q: How did the growth turn out when NC(CC(N)C(=O)O)C(=O)O (stereo not given) was run?
A: 90.5%

Q: CCN(CC)CCCC(C)Nc1cnc(C(=O)Nc2cc(F)cc3cccnc23)cn1 (stereo not given) was tested. Which growth did it give?
A: 6.24% (active) and -66.3% (active)

Q: How did the growth turn out when O=C1C(Cl)=C(NCCN2CCOCC2)C(=O)c2ncccc21 was run?
A: -74.1% (active)

Q: Which growth does the source give for O/N=C/c1cccs1 here?
A: 106%

Q: O=C(Nc1cccc2ccccc12)NC1CC1 was tested. Which growth did it give?
A: 96%

Q: How did the growth turn out when O=C(Nc1ccc(F)cc1)c1ccc(C(=O)Nc2ccc(F)cc2)cc1 was run?
A: 99.7%

Q: With CC1(C)CC(=O)C2=C(C1)OC1=C(C(=O)CC(C)(C)C1)C2c1ccc(OCc2cn(-c3ccc(F)cc3F)nn2)cc1 as the compound, how does the growth read?
A: 103%

Q: CN1CCN(Cc2ccc(NC(=O)c3[nH]ncc3Nc3ncnc4sc5c(c34)CCCC5)cc2)CC1 was tested. Which growth did it give?
A: -58.7% (active)

Q: How did the growth turn out when O=C(C=P(c1ccccc1)(c1ccccc1)c1ccccc1)c1ccc(Br)cc1 was run?
A: 92%

Q: With NS(=O)(=O)Oc1ccc(-c2ccc3sccc3c2)cc1 as the compound, how does the growth read?
A: 87.1%

Q: Which growth does the source give for CS(=O)(=O)c1ccc(-n2nc(-c3ccc(Br)cc3)c3ccccc3c2=O)cc1 here?
A: 100%

Q: How did the growth turn out when COc1ccccc1/C=C1\COc2ccc(O)cc2C1=O was run?
A: 68.7%

Q: With Nc1nccc2c1ccn2-c1cccc(NC(=O)c2ccc(N3CCOCC3)c(C(F)(F)F)c2)c1 as the compound, how does the growth read?
A: -14.2% (active)

Q: With C=C1C(=O)O[C@H]2[C@H]1CC/C(COC(=O)/C=C\C(=O)NCc1ccc(Cn3c(=O)sn(CCCl)c3=O)cc1)=C\CC[C@@]1(C)O[C@@H]21 as the compound, how does the growth read?
A: 43%

Q: Cc1ccc(-n2c(-c3cc4c([nH]c5ccccc54)c(-c4cccc(O)c4)n3)n[nH]c2=S)cc1 was tested. Which growth did it give?
A: -32.3% (active)

Q: Which growth does the source give for O=C(/C=C/c1ccc[nH]1)c1ccc(-n2ccc(C(F)(F)F)n2)cc1 here?
A: 90.3%

Q: With COc1ccc(N=C2NN=C(c3c[nH]c4ccccc34)CS2)cc1OC as the compound, how does the growth read?
A: 10.5%

Q: Which growth does the source give for N=C1S/C(=C/c2ccc(-c3ccc4c(c3)C(=O)NC4=O)o2)C(=O)N1c1ccc(Br)cc1 here?
A: 51.6%

Q: For CCCCOC(=O)C1OC(Oc2ccc3c(C)cc(=O)oc3c2)[C@@H](OC(C)=O)C(OC(C)=O)C1OC(C)=O (stereo not given in full), which growth is on record?
A: 101%

Q: With CCOC(=O)c1c(NCC(=O)Nc2cccc([N+](=O)[O-])c2)sc2c1CCCC2 as the compound, how does the growth read?
A: -77.2% (active)

Q: For CC(C)C(C#N)(C(C)C)C(C)C, which growth is on record?
A: 109%

Q: For O=C1N/C(=N/O)S/C1=C/c1cn(-c2ccccc2)nc1-c1ccccc1, which growth is on record?
A: 84.6%

Q: With Cn1cc(-c2nc(-c3c[nH]c4ncccc34)cs2)c2ccccc21 as the compound, how does the growth read?
A: -19% (active)

Q: For COc1cc2c3c(n(C4CCNCC4)c(=O)c2cc1OC)-c1cc2c(cc1C3=O)OCO2, which growth is on record?
A: -81% (active)

From PubChem BioAssay (NCI)
